Legend:
[1] = molecular target: Leukocyte tyrosine kinase receptor (Homo sapiens) (UniProt P29376); details: at 1 µM;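 also: each value is the mean inhibition of LTK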
[2] = molecular target: Tyrosine-protein kinase Lyn (Homo sapiens) (UniProt P07948); details: at 0.1 µM
[3] = molecular target: Tyrosine-protein kinase Lyn (Homo sapiens) (UniProt P07948); details: at 1 µM
[4] = molecular target: Tyrosine-protein kinase Lyn (Homo sapiens) (UniProt P07948); details: at 0.1 µM; remark: listed apart in the source
[5] = molecular target: Tyrosine-protein kinase Lyn (Homo sapiens) (UniProt P07948); details: at 1 µM; remark: listed apart in the source
[6] = molecular target: T1, Tyrosine-protein kinase Mer (Homo sapiens) (UniProt Q12866); details: at 0.1 µM
T1 sequence (whole entry): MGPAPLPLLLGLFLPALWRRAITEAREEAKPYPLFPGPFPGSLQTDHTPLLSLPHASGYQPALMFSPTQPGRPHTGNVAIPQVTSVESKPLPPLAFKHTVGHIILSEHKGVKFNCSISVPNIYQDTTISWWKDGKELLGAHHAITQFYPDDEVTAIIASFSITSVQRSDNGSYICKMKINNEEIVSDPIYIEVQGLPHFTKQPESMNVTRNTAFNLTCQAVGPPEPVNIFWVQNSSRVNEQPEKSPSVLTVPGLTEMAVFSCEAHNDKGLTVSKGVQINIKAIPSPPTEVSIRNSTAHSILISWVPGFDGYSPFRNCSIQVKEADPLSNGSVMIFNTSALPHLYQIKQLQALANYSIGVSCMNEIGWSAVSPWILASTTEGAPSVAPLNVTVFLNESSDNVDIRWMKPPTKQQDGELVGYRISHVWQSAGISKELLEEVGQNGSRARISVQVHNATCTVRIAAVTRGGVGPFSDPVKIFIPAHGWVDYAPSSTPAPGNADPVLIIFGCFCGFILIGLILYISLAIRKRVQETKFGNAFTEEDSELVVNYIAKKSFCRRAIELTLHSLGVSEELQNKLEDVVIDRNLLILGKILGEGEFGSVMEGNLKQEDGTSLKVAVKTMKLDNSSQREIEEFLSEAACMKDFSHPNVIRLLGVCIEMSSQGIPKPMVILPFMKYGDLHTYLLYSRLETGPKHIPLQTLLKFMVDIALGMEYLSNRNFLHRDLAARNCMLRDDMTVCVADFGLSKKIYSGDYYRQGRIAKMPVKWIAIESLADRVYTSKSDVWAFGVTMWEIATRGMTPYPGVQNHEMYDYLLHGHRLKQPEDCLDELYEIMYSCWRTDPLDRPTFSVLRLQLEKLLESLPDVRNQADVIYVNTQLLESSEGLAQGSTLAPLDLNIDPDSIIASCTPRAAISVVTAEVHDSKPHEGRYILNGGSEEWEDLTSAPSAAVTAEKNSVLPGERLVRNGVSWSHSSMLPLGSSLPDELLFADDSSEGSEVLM

[7] = molecular target: T1, Tyrosine-protein kinase Mer (Homo sapiens); details: at 1 µM
[8] = molecular target: Hepatocyte growth factor receptor (Homo sapiens) (UniProt P08581); details: at 0.1 µM
[9] = molecular target: Hepatocyte growth factor receptor (Homo sapiens) (UniProt P08581); details: at 1 µM
[10] = molecular target: T2, Muscle, skeletal receptor tyrosine-protein kinase (Homo sapiens) (UniProt O15146); details: at 0.1 µM;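 also: values are mean inhibition of MuSK from the GSK PKIS kinase screening panel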
T2 sequence (whole entry): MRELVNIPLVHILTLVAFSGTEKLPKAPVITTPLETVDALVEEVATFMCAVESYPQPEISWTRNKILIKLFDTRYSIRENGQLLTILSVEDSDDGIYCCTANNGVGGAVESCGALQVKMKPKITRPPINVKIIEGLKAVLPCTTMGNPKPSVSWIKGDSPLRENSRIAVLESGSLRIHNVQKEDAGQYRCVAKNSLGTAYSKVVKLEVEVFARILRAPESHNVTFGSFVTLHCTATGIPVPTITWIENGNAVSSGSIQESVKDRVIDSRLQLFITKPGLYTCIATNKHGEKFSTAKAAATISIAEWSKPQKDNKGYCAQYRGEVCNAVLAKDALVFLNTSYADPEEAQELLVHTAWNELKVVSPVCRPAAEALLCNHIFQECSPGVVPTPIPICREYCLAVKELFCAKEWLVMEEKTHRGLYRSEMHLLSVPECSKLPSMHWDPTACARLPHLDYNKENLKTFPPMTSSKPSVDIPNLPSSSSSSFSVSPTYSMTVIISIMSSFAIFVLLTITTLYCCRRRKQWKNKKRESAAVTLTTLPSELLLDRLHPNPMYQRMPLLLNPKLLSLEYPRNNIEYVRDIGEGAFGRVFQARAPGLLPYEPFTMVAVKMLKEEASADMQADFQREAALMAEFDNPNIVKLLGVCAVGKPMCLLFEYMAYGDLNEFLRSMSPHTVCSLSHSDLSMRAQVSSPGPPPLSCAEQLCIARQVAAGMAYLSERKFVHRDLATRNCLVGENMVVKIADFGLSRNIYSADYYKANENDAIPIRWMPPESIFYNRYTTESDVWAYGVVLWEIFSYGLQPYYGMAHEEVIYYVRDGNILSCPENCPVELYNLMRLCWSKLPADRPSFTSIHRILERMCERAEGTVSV

Sequence of Leukocyte tyrosine kinase receptor (Homo sapiens) (P29376 whole entry): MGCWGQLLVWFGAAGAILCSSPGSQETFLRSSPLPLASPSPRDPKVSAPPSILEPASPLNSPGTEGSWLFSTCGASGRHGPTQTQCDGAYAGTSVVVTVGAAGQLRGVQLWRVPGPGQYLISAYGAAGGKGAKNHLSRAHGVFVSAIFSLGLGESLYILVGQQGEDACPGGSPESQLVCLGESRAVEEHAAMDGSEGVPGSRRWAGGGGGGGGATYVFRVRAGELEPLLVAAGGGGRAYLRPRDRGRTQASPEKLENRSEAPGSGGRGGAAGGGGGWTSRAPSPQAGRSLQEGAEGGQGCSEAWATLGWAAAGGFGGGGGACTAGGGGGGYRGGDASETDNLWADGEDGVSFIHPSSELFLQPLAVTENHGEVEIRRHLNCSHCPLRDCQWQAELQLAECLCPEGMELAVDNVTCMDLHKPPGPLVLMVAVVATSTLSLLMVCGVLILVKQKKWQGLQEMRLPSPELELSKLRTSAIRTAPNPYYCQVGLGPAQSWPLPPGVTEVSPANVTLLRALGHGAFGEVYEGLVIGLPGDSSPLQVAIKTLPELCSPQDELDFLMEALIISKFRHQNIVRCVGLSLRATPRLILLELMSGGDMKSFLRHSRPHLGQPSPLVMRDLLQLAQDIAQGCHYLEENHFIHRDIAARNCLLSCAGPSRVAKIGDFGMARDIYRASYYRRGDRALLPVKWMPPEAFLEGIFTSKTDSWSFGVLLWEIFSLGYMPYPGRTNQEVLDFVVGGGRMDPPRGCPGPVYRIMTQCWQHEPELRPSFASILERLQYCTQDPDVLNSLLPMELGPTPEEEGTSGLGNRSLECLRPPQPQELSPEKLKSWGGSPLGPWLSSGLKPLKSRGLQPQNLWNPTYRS
Sequence of Hepatocyte growth factor receptor (Homo sapiens) (P08581 whole entry): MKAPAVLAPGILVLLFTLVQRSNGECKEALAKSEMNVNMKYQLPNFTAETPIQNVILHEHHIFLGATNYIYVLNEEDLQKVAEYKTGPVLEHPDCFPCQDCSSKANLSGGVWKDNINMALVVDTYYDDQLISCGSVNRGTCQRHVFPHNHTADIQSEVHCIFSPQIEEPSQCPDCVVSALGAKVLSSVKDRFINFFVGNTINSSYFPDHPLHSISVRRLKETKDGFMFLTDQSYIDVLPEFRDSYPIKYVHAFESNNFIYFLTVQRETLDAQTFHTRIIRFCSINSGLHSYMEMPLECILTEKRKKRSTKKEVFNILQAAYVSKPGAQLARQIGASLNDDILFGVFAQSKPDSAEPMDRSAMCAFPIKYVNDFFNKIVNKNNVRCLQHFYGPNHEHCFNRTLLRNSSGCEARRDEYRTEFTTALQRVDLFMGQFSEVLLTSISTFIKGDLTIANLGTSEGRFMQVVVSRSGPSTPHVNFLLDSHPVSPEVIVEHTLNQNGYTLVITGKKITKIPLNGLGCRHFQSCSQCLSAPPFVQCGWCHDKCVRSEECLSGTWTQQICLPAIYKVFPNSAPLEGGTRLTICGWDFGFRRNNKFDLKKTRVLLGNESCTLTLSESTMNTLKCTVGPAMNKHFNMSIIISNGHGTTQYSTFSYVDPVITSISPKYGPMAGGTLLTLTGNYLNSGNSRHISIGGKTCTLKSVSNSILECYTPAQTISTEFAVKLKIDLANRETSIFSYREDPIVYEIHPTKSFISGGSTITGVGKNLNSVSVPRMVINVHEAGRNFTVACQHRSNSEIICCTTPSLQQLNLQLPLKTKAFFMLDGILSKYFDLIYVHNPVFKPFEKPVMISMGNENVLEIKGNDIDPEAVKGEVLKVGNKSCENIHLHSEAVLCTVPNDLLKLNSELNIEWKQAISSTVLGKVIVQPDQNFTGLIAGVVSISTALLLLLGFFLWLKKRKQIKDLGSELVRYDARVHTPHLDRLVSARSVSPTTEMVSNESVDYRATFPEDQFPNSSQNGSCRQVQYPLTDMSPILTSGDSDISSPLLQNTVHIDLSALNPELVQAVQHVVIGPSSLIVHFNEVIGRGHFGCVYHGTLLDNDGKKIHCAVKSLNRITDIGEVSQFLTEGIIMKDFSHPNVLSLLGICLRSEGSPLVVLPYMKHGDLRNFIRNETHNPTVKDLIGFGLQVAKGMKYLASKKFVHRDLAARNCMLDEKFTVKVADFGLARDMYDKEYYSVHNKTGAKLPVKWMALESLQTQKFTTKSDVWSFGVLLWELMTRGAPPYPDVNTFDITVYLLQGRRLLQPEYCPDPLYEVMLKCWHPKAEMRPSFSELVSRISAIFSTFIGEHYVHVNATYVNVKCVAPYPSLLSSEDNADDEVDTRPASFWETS
Sequence of Tyrosine-protein kinase Lyn (Homo sapiens) (P07948 2-512 limits assumed): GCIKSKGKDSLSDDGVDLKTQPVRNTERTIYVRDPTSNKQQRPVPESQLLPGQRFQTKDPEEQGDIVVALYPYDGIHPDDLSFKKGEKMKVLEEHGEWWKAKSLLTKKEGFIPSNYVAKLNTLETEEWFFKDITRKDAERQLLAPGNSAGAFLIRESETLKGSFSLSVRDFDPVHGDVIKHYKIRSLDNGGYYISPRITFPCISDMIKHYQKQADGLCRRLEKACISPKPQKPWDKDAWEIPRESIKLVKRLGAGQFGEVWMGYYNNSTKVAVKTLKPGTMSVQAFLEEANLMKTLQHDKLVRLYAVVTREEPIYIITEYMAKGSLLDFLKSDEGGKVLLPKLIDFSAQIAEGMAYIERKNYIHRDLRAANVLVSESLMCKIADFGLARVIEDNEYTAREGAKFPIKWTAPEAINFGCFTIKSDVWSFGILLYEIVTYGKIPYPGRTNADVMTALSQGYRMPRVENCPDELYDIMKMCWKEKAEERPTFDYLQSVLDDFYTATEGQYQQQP

SMILES	inhibition [1] [%]	inhibition [2] [%]	inhibition [3] [%]	inhibition [4] [%]	inhibition [5] [%]	inhibition [6] [%]	inhibition [7] [%]	inhibition [8] [%]	inhibition [9] [%]	inhibition [10] [%]
CC1=C(C(=O)Nc2ccc3[nH]ncc3c2)C(c2ccc3ccccc3c2)CC(=O)N1 (stereo not given)	3.95	6.74	30.8	4.2	26.2	0.87	2.79	8.81	40.3	2.08
COc1cc2c(cc1Nc1nc(N3CCc4ccccc43)c3cc[nH]c3n1)N(C(=O)CN(C)C)CC2	89.9	1.75	1.39	0.29	1.23	1.28	0.11	2.24	-6.58	-0.85
CNC(=O)c1cncc(/C=C/c2c(Cl)cccc2Cl)c1	5.04	11.1	48.7	7.62	43.5	2.3	2.24	2.67	1.88	3.75
Cc1cc(O)cc(C)c1/C=C/c1cncc(-c2nn[nH]n2)c1	27.8	21.9	78.4	17	73.9	2.28	5.61	3.29	8.95	2.58
Cc1nn(C)c2cc(N(C)c3ccnc(Nc4cccc(S(N)(=O)=O)c4)n3)ccc12	29	13.6	51.3	9.71	46.8	2.42	18.8	7.18	37.1	2.31
Cc1cccc(-c2n[nH]cc2-c2ccc3ncccc3n2)n1	0.08	0.89	7.91	0.34	7.01	-0.08	0.84	2.89	-1.62	0.64
NS(=O)(=O)c1ccc(N/N=C2\C(=O)Nc3ccc(C(=O)NCCc4c[nH]cn4)cc32)cc1	7.32	8.15	15.6	5.07	12.6	0.87	4.99	8.81	12.3	10.8
CCCN1CCC=C(c2ccc(Nc3nc(Nc4ccccc4C(N)=O)c4cc[nH]c4n3)c(C)c2)C1	93.9	2.75	6.69	-0.18	2.97	1.4	10.5	6.76	13.1	4.95
COC(=O)Nc1nc2cc(Oc3cccc(NC(=O)Nc4cc(C(F)(F)F)ccc4F)c3)ccc2[nH]1	24.9	7.9	45.9	5.64	41.6	-1.21	-0.14	1	0.32	4.58
CS(=O)(=O)CCN(CC#N)Cc1ccc(-c2ccc3ncnc(Nc4ccc(OCc5cccc(F)c5)c(Cl)c4)c3c2)o1	1.95	2.44	3.17	1.32	1.72	2.77	2.05	7.6	2.64	1.44
Cn1cc(C=C2C(=O)Nc3cccnc32)c2ccccc21	5.51	6.97	41.8	5.53	36	2.2	16.9	0.96	5.5	3.74
COc1ccc(-c2coc3ncnc(N)c23)cc1	2.3	5.38	5.54	3.09	7.61	2.63	2.9	10	6.47	4.06
CC(C)=Cc1cccc2c1/C(=N/Nc1ccc(S(N)(=O)=O)cc1)C(=O)N2	11.3	6.78	35.8	5.19	29.9	0.25	3.48	-0.76	19.6	7
CCn1c(-c2nonc2N)nc2cncc(C(=O)N3CC[C@H](N)C3)c21	4.61	8.57	7.74	6.42	5.67	0.47	3.48	5.74	5.85	4.23
COc1cc2ncn(-c3cc(O[C@@H](C)c4ccccc4Cl)c(C(N)=O)s3)c2cc1OC	4.56	6.39	28.6	4.74	22	4.25	10.3	4.76	3.23	2.77
CCn1c(-c2nonc2N)nc2cncc(C(=O)N3CCNCC3)c21	5.18	5.29	5.94	1.79	4.29	1.99	2.33	2.94	2.13	3.39
CN1CCC(C(=O)Nc2n[nH]c3nnc(-c4ccccc4)cc23)CC1	4.51	5.18	4.72	2.24	3.51	1.95	7.11	1.78	3.43	3.93

SMILES	inhibition [1] [%]	inhibition [2] [%]	inhibition [3] [%]	inhibition [4] [%]	inhibition [5] [%]	inhibition [6] [%]	inhibition [7] [%]	inhibition [8] [%]	inhibition [9] [%]	inhibition [10] [%]
O=C1Nc2ccc(C(=O)c3ccco3)cc2C1=Cc1cc(Cl)c(O)c(Cl)c1	44.2	5.67	18.9	2.95	16.2	1.35	4.42	2.06	15.7	4.03
Fc1cccc(COc2ccc(Nc3ncnc4sc(-c5cccs5)cc34)cc2Cl)c1	1.68	0.57	1.59	0.13	2.6	1.5	0.96	-1.35	-0.09	-0.17
COc1cc(C)c(NC(=O)CN(C)C)cc1Nc1nc(Nc2cccc(F)c2C(N)=O)c2cc[nH]c2n1	95.6	3.5	1.33	2.46	-0.14	2.47	7.53	3.32	-1.66	5.47
[O-][S+]1CCN(Cc2ccc(-c3ccc4ncnc(Nc5ccc(OCc6ccccc6)c(F)c5)c4c3)o2)CC1	3.33	2.19	5.34	1.2	1.42	42.1	81.8	6.51	0.93	1.44
Cc1nnc(-c2ccc(C)c(-c3ccc(C(=O)Nc4cccc(C#N)c4)cc3)c2)o1	1.76	3.98	6.36	2.18	5.78	0.8	2.51	3.66	-0.54	2.58
CS(=O)(=O)CCNCc1ccc(-c2ccc3ncnc(Nc4ccc(OCc5cccc(F)c5)c(C(F)(F)F)c4)c3c2)o1	3.49	6.53	6.94	3.88	4.94	1.14	0.83	7.18	3.55	3.27
CCn1c(-c2nonc2N)nc2cnc(Oc3cccc(NC(=O)c4ccc(OCCN5CCOCC5)cc4)c3)cc21	1.51	5.8	4.87	3.05	2.62	1.1	2.56	3.9	7.84	2.09
O=C(Nc1n[nH]c2nc(-c3ccco3)c(Br)cc12)C1CC1	0.72	4.37	4.24	2.54	3.6	1.42	4.5	1.38	6.65	2.24
NS(=O)(=O)c1cccc(-c2ccc3c(NC(=O)C4CC4)n[nH]c3c2)c1	-0.78	1.09	1.65	1.19	1.05	0.89	1.03	-4.06	3.16	0.75
CS(=O)(=O)CCNCc1ccc(-c2ccc3ncnc(Nc4ccc(OCc5ccccc5)c(Cl)c4)c3c2)o1	4.23	1.21	6.25	1.19	5.08	4.37	30.6	5.04	7.4	3.89
CN(C)c1cc2c(Nc3ccc4nc(Cc5ccccc5)[nH]c4c3)ncnc2cn1	3.97	9.84	32.1	7.8	28.7	1.94	8.97	0.15	5.85	2.63
c1cnn2ncc(-c3ccnc(Nc4ccc5c(c4)OCCO5)n3)c2c1	21.9	7.12	12.7	4.02	11	4.03	19.6	3.78	16.8	5.35
NCc1ccc(-c2nc(-c3ccc(Cl)c(O)c3)c(-c3ccncc3)[nH]2)cc1	1.88	6.73	42.8	4.81	37.1	-0.12	6.1	5.53	14.5	0.08
O=C1NC(=O)C(c2cccc(Cl)c2)=C1Nc1ccc(O)c(Cl)c1	0.35	1.27	3.18	0.38	3.63	-0.5	3.08	0.77	3.7	0.25
CCCN1CCC(Oc2cc(Nc3nc(Nc4cccc(F)c4C(N)=O)c4cc[nH]c4n3)c(OC)cc2Cl)CC1	68.8	0	2.61	-0.77	1.89	0.64	2.77	-1.41	-2.15	3.31
O=C1NC(=O)C(c2ccccc2Cl)=C1Nc1cccc(O)c1	1.2	5.68	3.94	1.34	2.65	1.63	4.66	1.79	-0.4	3.23
Nc1nc(-c2ccccn2)c(-c2ccc3ncccc3n2)s1	2.34	4.59	4.44	2.14	3.06	0.73	4.5	2.46	9.52	3.99

From ChEMBL document CHEMBL1961873, “Compounds: GSK PKIS; Assays: Nanosyn kinase panel” (2012)
